Compounds with a hit are over-represented: about 3.8% of the library has one in this group of screens.
TGFb SMAD3 inh = blocks TGF-b signaling; AID 588855; 1.2% of 410,000 active; Potency, µM (highest dose often 46.1 µM), for the others: top-dose activity, negative = inhibition, actives largely listed as inhibitors; HepG2 CAGA-GFP TGF-b/SMAD3 reporter, GFP fluorescence, 18 h; TGF-beta stimulated, 500 pg/mL final; note: % is set by controls: 0 for no effect and ±100 for the full control effect; nearly all actives have a fitted effect of over 65% in size
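Inhibition of TGF-beta-driven CAGA-GFP reporter expression in HEPG2 cells is measured by cellular GFP fluorescence after 18 h stimulation with 500 pg/mL recombinant TGF-beta in 1% FBS medium at 37 degrees C.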
HepG2 tox = HepG2 cytotoxicity, counter-screen for TGF-b inhibitors. Potency, µM (top dose mostly 46.1 µM), without a hit: at the highest dose activity change, negative = cytotoxicity, usual class: cytotoxic. 0.76% of 410,000 active. AID 588856. HepG2 CAGA-GFP viability, ATP luminescence, 18 h
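HepG2 CAGA-GFP cells (1000/well, DMEM with 1% FBS) received compound, then TGF-beta at 500 pg/mL final, and were incubated 18 hours at 37 degrees C. Viability was read by CellTiter-Glo luminescence. Media-only wells were set as complete cell-killing and DMSO as no toxicity.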
HT1080NT lethal = kills 2HG-producing HT-1080-NT fibrosarcoma cells; 1.6% of 360,000 active; Potency, µM (series often up to 46.1 µM), for the others: top-dose activity, negative = less viability, usual class: cytotoxic; HT-1080-NT fibrosarcoma viability, CellTiter-Glo ATP luminescence, 48 h;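 note: NT is the 2HG producing partner of a matched IDH1 knockdown line; 0% = DMSO-treated cells and -100% = media-only wells without cells; nearly all actives have a fitted effect of over 55% in size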
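750 cells/well, RPMI + 5% FBS; 2 h settle, compound pin-transfer, 48 h at 37 degrees C. CellTiter-Glo 10 min RT, luminescence. Normalized to DMSO and media-only wells.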
HT1080 IDH1KD tx = kills HT-1080 cells with IDH1 knockdown. HT-1080 IDH1 knockdown viability, ATP luminescence, 48 h. AID 686971. Potency, µM (doses to about 46.1 µM), for the others: at the top dose activity, negative = toxicity, usual class: cytotoxic. 2% of 360,000 active;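 note: 0% = DMSO wells and -100% = cell-free medium wells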
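HT-1080-IDH1KD cells (IDH1 knocked down), 750/well in RPMI with 5% FBS, treated with compound 48 h at 37 degrees C. Viability by CellTiter-Glo luminescence, normalised to DMSO and no-cell wells; concentration-response curves classed.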
ATXN2 expr inh = inhibitors of ATXN2 expression; HEK-293 ATXN2-luciferase reporter, luminescence, 24 h; Potency, µM (series often up to 57 µM), for the others: at the highest dose activity change, negative = inhibition, most hits filed as inhibitors; 0.72% of 360,000 active; AID 1745845; note: % is set by controls: 0 for no effect and ±100 for the full control effect; nearly all actives have a fitted effect of over 55% in size
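qHTS (up to 57 uM final) was run with 24 h compound exposure of reporter cells at 37 °C. Each well was multiplexed: SteadyGlo luminescence measured ATXN2-luciferase expression after a fluorogenic Gly-Phe-AFC viability readout (25 uM final).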
S2 tox = cell viability loss in ATXN counter-screen | AID 651635 | Potency, µM (top dose mostly 56.7 µM), hits mostly cytotoxic | 0.49% of 400,000 active | S2 cells (HEK-293 line with an ATXN2-luciferase reporter) viability, CellTiter-Fluor protease fluorescence, 24 h; note: nearly all actives have a fitted effect of over 40% in size
* hit, by the source's call. Calls come from the whole dose curve; as a rule, active = well fitted curve in the direction sought with a large enough effect; inconclusive = small, poorly fitted or top-dose-only effect, or another doubt; inactive = no such curve, though single readings can be large; an effect the other way counts as inactive or inconclusive. Potency is the fitted concentration of half-maximal effect.

Screening O=C(O)CCn1nnc(-c2cccs2)n1 returned TGFb SMAD3 inh -23.7%, HepG2 tox -1.2%, HT1080NT lethal 17.7%, HT1080 IDH1KD tx -0.3%, ATXN2 expr inh -1.8% and S2 tox inactive.
COc1ccccc1-c1nnc(Nc2nc3c(OC)cccc3s2)o1 was read as TGFb SMAD3 inh inconclusive, HepG2 tox -24.2%, HT1080NT lethal 0.92µM*, HT1080 IDH1KD tx 0.461µM*, ATXN2 expr inh -23.9% and S2 tox inconclusive.
CN(C)CCC(=O)N1C/C(=C/c2ccccc2)C(=O)/C(=C\c2ccccc2)C1 was read as TGFb SMAD3 inh 2µM*, HepG2 tox -126.2%, HT1080NT lethal inconclusive, HT1080 IDH1KD tx 0.581µM*, ATXN2 expr inh 2.12µM* and S2 tox 4.23µM*.
For COc1ccccc1-c1cn[nH]c1-c1ccc(OCc2ccc([N+](=O)[O-])cc2)cc1O the results were TGFb SMAD3 inh inconclusive, HepG2 tox -48.0%, HT1080NT lethal inconclusive, HT1080 IDH1KD tx -28.4%, ATXN2 expr inh 3.5% and S2 tox inactive.
COc1cccc2sc(Nc3nc(-c4cc5ccccc5oc4=O)cs3)nc12 was read as TGFb SMAD3 inh -16.2%, HepG2 tox -56.4%, HT1080NT lethal 5.17µM*, HT1080 IDH1KD tx 2.06µM*, ATXN2 expr inh -6.3% and S2 tox inactive.
CCN(CC)CCCC(C)Nc1cc(/C=C/c2ccccc2Cl)nc2cc(Cl)ccc12 (stereo not drawn) was read as TGFb SMAD3 inh 2.82µM* and HepG2 tox 2.82µM*.
For CCCCCCCCCCCCCCCCCC(=O)[O][Al] the results were S2 tox inactive.
Cc1cccc(OCCN2C(=O)C(=O)c3cc(C)ccc32)c1 was read as TGFb SMAD3 inh inconclusive, HepG2 tox -3.9%, HT1080NT lethal 2.91µM*, HT1080 IDH1KD tx inconclusive, ATXN2 expr inh 32.3% and S2 tox inconclusive.
For COc1cc(CNCCc2ccccc2)cc(Cl)c1OCc1ccccc1 the results were TGFb SMAD3 inh inconclusive, HepG2 tox -148.8%, HT1080NT lethal 13µM*, HT1080 IDH1KD tx inconclusive, ATXN2 expr inh inconclusive and S2 tox inconclusive.
O=C(c1cccs1)N1CCCc2cc(NS(=O)(=O)c3cc(F)ccc3F)ccc21 was read as TGFb SMAD3 inh -24.7%, HepG2 tox -18.6%, ATXN2 expr inh -5.7% and S2 tox inactive.
For COc1ccccc1-c1cc(C(F)(F)F)nc(S(=O)(=O)CCCC(=O)Nc2cc(C)on2)n1 the results were TGFb SMAD3 inh -6.1%, HepG2 tox -35.4%, HT1080NT lethal 9.2µM*, HT1080 IDH1KD tx 4.11µM* and ATXN2 expr inh inconclusive.
COc1ccc(NC(=O)Cn2nnc(-c3ccccc3NC(=O)c3cccs3)n2)cc1 was read as TGFb SMAD3 inh -11.9%, HepG2 tox -2.6%, HT1080NT lethal inconclusive, HT1080 IDH1KD tx inconclusive, ATXN2 expr inh inconclusive and S2 tox inconclusive.
`Cc1ccc(-c2ccc(/C=C3\SC(N4CCOCC4)=NC3=O)o2)cc1` gave TGFb SMAD3 inh 1.9%, HepG2 tox -29.1%, HT1080NT lethal 9.2µM*, HT1080 IDH1KD tx 8.2µM* and ATXN2 expr inh -16.1%.
For COc1cc(C(C[N+](=O)[O-])c2c(C)[nH]c3ccccc23)cc(OC)c1OC (stereo not drawn) the results were TGFb SMAD3 inh 5.4%, HepG2 tox -17.7%, HT1080NT lethal -18.4%, HT1080 IDH1KD tx -19.3%, ATXN2 expr inh -19.4% and S2 tox inactive.
For C=C1C=C(C)n2ncc(C(=O)Nc3cccc(C(=O)Nc4cccc(C(F)(F)F)c4)c3)c2N1 the results were TGFb SMAD3 inh 10.8% and HepG2 tox 7.6%.
`COc1ccc(C(CCNCc2ccc(N(C)C)cc2)c2ccccc2)cc1` (stereo not drawn) gave TGFb SMAD3 inh inconclusive, HepG2 tox -185.9%, HT1080NT lethal 18.4µM*, HT1080 IDH1KD tx inconclusive, ATXN2 expr inh inconclusive and S2 tox 22.4µM*.
For CCOc1ccc(-c2cc(C(=O)O)c3ccccc3n2)c(OCC)c1 the results were TGFb SMAD3 inh 5.6%, HepG2 tox -21.3%, HT1080NT lethal 14.1µM*, HT1080 IDH1KD tx 7.08µM*, ATXN2 expr inh 132.2% and S2 tox inactive.
For CN1CCCC1CCOC(C)(c1ccccc1)c1ccc(Cl)cc1 (stereo not drawn) the results were TGFb SMAD3 inh inconclusive, HepG2 tox 11.2µM*, HT1080NT lethal 16.4µM*, HT1080 IDH1KD tx inconclusive, ATXN2 expr inh 31.6µM* and S2 tox 20µM*.
Screening O=c1[nH]c(CSc2nc3ccccc3[nH]2)nc2c1cnn2-c1ccccc1 returned TGFb SMAD3 inh -1.8%, HepG2 tox -41.5%, HT1080NT lethal 23.1µM*, HT1080 IDH1KD tx inconclusive, ATXN2 expr inh inconclusive and S2 tox inconclusive.
For COc1ccc(OC)c(NC(=O)Cc2csc(NC(=O)Nc3ccccc3OC)n2)c1 the results were TGFb SMAD3 inh -24.4%, HepG2 tox -36.3%, HT1080NT lethal -3.6%, HT1080 IDH1KD tx -13.2%, ATXN2 expr inh inconclusive and S2 tox inactive.
For Cc1ccc(Cl)cc1N1CCN(C(=O)CCCCCn2c(=O)[nH]c3ccccc3c2=O)CC1 the results were TGFb SMAD3 inh 21.5% and HepG2 tox 0.8%.
For O=Nc1c(O)n(Cc2ccc(Cl)cc2Cl)c2ccccc12 the results were TGFb SMAD3 inh inconclusive, HepG2 tox 5.01µM*, HT1080NT lethal inconclusive, HT1080 IDH1KD tx inconclusive, ATXN2 expr inh 0.7% and S2 tox inactive.
Screening COc1cccc(/C=N/NC(=O)c2cc3cc([N+](=O)[O-])ccc3s2)c1O returned TGFb SMAD3 inh 0.0%, HepG2 tox 10µM*, HT1080NT lethal 4.11µM*, HT1080 IDH1KD tx 2.91µM* and ATXN2 expr inh inconclusive.
For O=C(N/N=C/c1ccccc1O)c1cccc(C(F)(F)F)c1 the results were TGFb SMAD3 inh inconclusive, HepG2 tox -52.4%, HT1080NT lethal inconclusive, HT1080 IDH1KD tx 2.59µM*, ATXN2 expr inh 3.16µM* and S2 tox inconclusive.
`CC(C)(C)c1ccc(C(=O)NCCOc2ccccc2)cc1` gave TGFb SMAD3 inh -1.6%, HepG2 tox -3.9%, HT1080NT lethal 1.0%, HT1080 IDH1KD tx -2.9%, ATXN2 expr inh inconclusive and S2 tox inactive.
`CCC(C(=O)NC1CCC(C)CC1)n1nc(C)c2sc3ccccc3c2c1=O` (stereo not drawn) gave TGFb SMAD3 inh 12.0% and HepG2 tox 2.0%.
For COCCCC1CCN(C(=O)c2cc(COc3ccc(C)nc3)on2)CC1 the results were TGFb SMAD3 inh 10.4%, HepG2 tox 8.7%, HT1080NT lethal inconclusive, HT1080 IDH1KD tx -13.0%, ATXN2 expr inh -14.2% and S2 tox inactive.

Screening data: PubChem BioAssay, National Center for Advancing Translational Sciences (NCATS)
